# Results filed as inconclusive are left out. Calls of active or inactive are those of the source. Calls come from the whole dose curve; as a rule, active = well fitted curve in the direction sought with a large enough effect; inconclusive = small, poorly fitted or top-dose-only effect, or effect the other way, or another doubt; inactive = no such curve, though single readings can be large or run the other way.
# Test: Confirmatory redox qHTS assay for identification of artifact compounds.
# Details: Amplex Red/HRP redox cycling with DTT, fluorescence; series mostly up to 39 µM
# Summary of the method: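 Amplex Red (25 uM final) and HRP (250 mU/mL final) in HBSS, compound 15 min, then 250 uM DTT final 30 min, room temperature, dark; fluorescence 525/598 nm, normalized to DMSO and 10 uM DA3003, Hill fitted.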
row,SMILES,outcome
1,O=c1c2ccccc2sn1-c1cc(S(=O)(=O)N2CCOCC2)ccc1N1CCCCC1,inactive
2,Cc1ccc(-n2ncc(C(=O)N3CCN(c4ccccn4)CC3)c2C2CCN(C(=O)OC(C)(C)C)CC2)cc1C,inactive
3,Cc1cc2c(s1)c1cnn(Cc3cc(F)c(Cl)cc3Cl)c(=O)c1n2C,inactive
4,Cc1cc(C)c(S(=O)(=O)NCC(c2ccco2)S(=O)(=O)c2cccs2)c(C)c1 (stereo not given),inactive
5,CCOC(=O)c1ccccc1NC(=O)Cn1c(=O)n(-c2cccc(C)c2)c(=O)c2c1c1cc(C)ccc1n2C,inactive
6,CCCC(=O)O[C@]1(C(=O)COC(C)=O)CC[C@H]2[C@@H]3C[C@H](F)C4=CC(=O)C=C[C@]4(C)[C@@]3(F)[C@@H](O)C[C@@]21C,inactive
7,Cc1nc(-c2ccccc2C(C)C)nc(NCc2ccc(-c3cccnc3)cc2)c1C,inactive
8,Cc1ccc(C(=O)CSc2nc(-c3ccccc3)nc3c2CCCC3)c(C)c1,inactive
9,COc1ccc(CCNC(=O)Cn2ncc3c(C)n(Cc4ccccc4F)c(C)c3c2=O)cc1OC,inactive
10,CCCCCCOc1ccc(CC(=O)O)cc1,inactive
11,COc1ccc(NC(=O)N2CCc3c(sc4c3CCCC4)C2c2ccccc2OC)cc1 (stereo not given),inactive
12,O=C(CN1C(=O)CCn2nc(-c3ccccc3)cc21)NCc1ccc(F)cc1,inactive
13,CC(C)Oc1ccc(CNC(=O)Cc2ccc(NC(=O)N3CCSc4ncccc43)cc2)cc1,inactive
14,Cc1cccc(NC(=O)CN2C(=O)C(c3ccc(F)cc3)=NC23CCCCCC3)c1,inactive
15,CC(C)Oc1ccc(C(=O)N2CCC(c3nc4ccccc4s3)CC2)cc1,inactive
16,Cc1ccc2c(c1)cc(C(=O)NCc1ccc(F)cc1)n2C,inactive
17,O=S(=O)(NCCCCNS(=O)(=O)c1cccc2cccnc12)c1cccc2cccnc12,inactive
18,O=C(NNCNNC(=O)c1ccncc1)c1ccncc1,inactive
19,CCOc1ccc(Cn2c(=O)sc3ccccc32)cc1,inactive
20,O=C(CSc1nc(-c2ccccc2)[nH]c1-c1ccc(F)cc1)NC1CCCC1,inactive

row,SMILES,outcome
1,O=C1CCc2cc(S(=O)(=O)Nc3cccc(F)c3)ccc2N1,inactive
2,COc1cccc(CNC(=O)C2Cc3cc(S(=O)(=O)N4CCCCCC4)ccc3N2C(C)=O)c1 (stereo not given),inactive
3,C=C[C@@]1(C)C[C@H](OC(=O)CSC(C)(C)CNC(=O)[C@@H](N)C(C)C)[C@@]2(C)C(C)CC[C@@]3(CCC(=O)[C@@H]32)[C@H](C)[C@H]1O (stereo not given in full),inactive
4,COc1cc2c(NC3CCN(C)CC3)nc(N3CCCN(C)CC3)nc2cc1OCC1CCCNC1 (stereo not given),inactive
5,COc1cc2c(NC3CCN(C(C)C)CC3)nc(N3CCCN(c4ccccc4)CC3)nc2cc1OCCCN1CCCCC1,inactive
6,Cc1cccc(N2CCN(CCCNC(=O)c3nnc(Cc4c(F)cccc4Cl)o3)CC2C)c1 (stereo not given),inactive
7,COc1cc2c(NC3CCN(C)CC3)nc(N3CCCN(C)CC3)nc2cc1OCCCCC(N)=O,inactive
8,CN(C)CCNC(=O)CN1C(=O)CCn2nc(-c3cn(C)c4ccccc34)cc21,inactive
9,COc1ccc(C(=O)Nc2ccc(-n3nncc3-c3ccccc3)cc2)cc1OC,inactive
10,COc1ccc(S(=O)(=O)N(CCc2ccccc2)CC(=O)Nc2cc(Cl)ccc2C)cc1,inactive
11,COc1cccc(-c2nc(SCC(=O)Nc3ccc4c(c3)OCO4)c(-c3ccccc3)[nH]2)c1,inactive
12,COc1ccccc1NC(=O)CSc1nnc(NC(=O)NC2CCCCC2)s1,inactive
13,CC(=NCc1ccccc1)c1ccccc1O,inactive
14,Cc1nc2ccc(S(=O)(=O)N(CC(=O)Nc3ccc(F)cc3F)Cc3ccccc3)cc2s1,inactive
15,O=C1c2ccccc2C(=O)N1c1ccc2ncccc2c1,inactive
16,Oc1ccc(CNc2cccc(F)c2F)c2cccnc12,inactive
17,COc1cc(O)c(C(CC(=O)N2CCCCC2)c2ccc(C)cc2)c(OC)c1 (stereo not given),inactive
18,COc1cc2nc(N3CCCCC3)nc(NC(C)C)c2cc1OC,inactive
19,Cc1cccc(C)c1NC(=O)CCSCCc1ccccn1,inactive
20,COc1ccc(-c2nc(CS(=O)CC(=O)NCCc3ccccc3)c(C)o2)cc1OC (stereo not given),inactive

# Reference: PubChem BioAssay AID1845225 (National Center for Advancing Translational Sciences (NCATS), 2023)
